This note sets out measurements from the OligoGym collection.
Note: reference of the scale not given here.

The target of the first experiment is COL4A3BP. As to the kind of experiment: pooled miR-30 sensor sort-seq; sequence = guide strand. The conditions noted are these: shRNA.
As for TTATTTTTCAAAACTACCCAAC, the sensor-assay potency score (higher = more potent) is -0.396.
As to TTCTCTTCTGTATACCTTCATT, the sensor-assay potency score (higher = more potent) was -1.23.
For TACTTCTCTTCTGTATACCTTC, the sensor-assay potency score (higher = more potent) was -0.012.
For TATCTTGTCTGTCAAGAGCAGC, the sensor-assay potency score (higher = more potent) was -1.23.
Same read-out and setting: with TTCTTCTACAACCAACTGCCAA the figure was -0.938; with TAACTTTTCTTTATTGCCGTTG, -0.347.
On the same count and under the same terms, then TCGACATTCATCAAAATCGTGA, with -0.678.
Regarding TTGTAGGAAAGTCATCTTCATC, the sensor-assay potency score (higher = more potent) is -1.71.
For TTAGCTACATATGTAATCTTGC, the sensor-assay potency score (higher = more potent) was 0.206.
For TTCTCCTTCTTCTACAACCAAC, the sensor-assay potency score (higher = more potent) is -1.55.

The target of a further experiment is COMMD10. The experiment is described as above. As to conditions: shRNA.
Take TTCCACAAGAACTTTCTCCAGG: the sensor-assay potency score (higher = more potent) is -0.261.
TTTTTGAAGAATCCGAGTGAGC: the sensor-assay potency score (higher = more potent) is -1.13.
On to TTGTCTAAGATGAATGTTCTCT, for which the sensor-assay potency score (higher = more potent) came to 0.187.
Still for that read-out and setting: with TTAACAATGATCTCTATTGGTT the figure was -0.722; with TTGAGCAGAGTGAGCCATCTGA, -0.146; with TATTGTTTCAAGAACTAGGTGA, 0.412.
Take TTGCATTTATCAGTGACACTGC: the sensor-assay potency score (higher = more potent) was 0.191.
Still for that read-out and setting: with TTCTACTAAGGTACACATCTTA the figure was 0.49; with TAAGGTACACATCTTATCTTGT, 0.795; with TGCTTGTATAGTCTCTAGCTTG, -1.08.
Turning to TTGTATAGTCTCTAGCTTGTTA, the sensor-assay potency score (higher = more potent) is 0.109.
Regarding TAGAAATCAAACAACTCCTTGT, the sensor-assay potency score (higher = more potent) amounted to 0.836.
